Screens from PubChem BioAssay.
Shiga toxin inh: Shiga toxin inhibition; inhibition, % at 38.7 µM; Vero cells, Shiga toxin protein synthesis inhibition reporter; 290,000 compounds, 9.2% hits; in the data active = inhibition mostly above about 28%, no sharp cut-off; inactive = mostly below about 43%; note: 0% is about no effect
Pf growth 96h: inhibits malaria parasite growth, 96 h; P. falciparum luciferase reporter growth, 96 h; Potency, µM (titrated, usually from 28.7 µM), inactives show top-dose activity change, negative = inhibition, most hits filed as inhibitors; 320,000 compounds, 6.9% hits; AID 504834; note: potency is the fitted concentration of half-maximal effect; % is set by controls: 0 for no effect and ±100 for the full control effect
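Parasite growth measured via integrated firefly luciferase reporter in P. falciparum. Infected erythrocytes at 2% hematocrit, 0.05% parasitemia final were treated 96 hours at 37 C under 5% CO2, and luminescence was read.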
CHX counter: affects cycloheximide protein synthesis inhibition readout, counter-screen. cell reporter, cycloheximide protein synthesis inhibition counterscreen. max response, %. 300,000 compounds, 12% hits; in the data active = max response mostly above about 13%, no sharp cut-off; inactive = mostly below about 14%; note: read at 38.3 µM for the half of the compounds with a filed dose; 0% is about no effect
Pf growth 48h: inhibits P. falciparum growth in the first generation, 48 h. P. falciparum luciferase growth in erythrocytes, 48 h. Potency, µM (doses to about 28.7 µM), for the others: top-dose activity change, negative = inhibition, actives largely listed as inhibitors. 310,000 compounds, 5.9% hits. AID 504832; note: potency is the fitted concentration of half-maximal effect; % is set by controls: 0 for no effect and ±100 for the full control effect
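Firefly luciferase activity from engineered P. falciparum reports growth; inhibitors lower the luminescent signal. Cultures contained 2% hematocrit erythrocytes at 0.1% final parasitemia.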
Starred values were filed as active, the others as inactive; i = inactive; u = inconclusive; x = no result given; ! = a repeat was not active; [ ] = remark or other dose. Compounds with a hit are over-represented: about 21% of the library has one in this group of screens. Unless noted, calls come from the whole dose curve; as a rule, active = well fitted inhibition curve with a large enough effect; inconclusive = small, poorly fitted or top-dose-only effect, or another doubt; inactive = no such curve, though single readings can be large or run the other way.

SMILES	Shiga toxin inh	Pf growth 96h	CHX counter	Pf growth 48h
CC(C)(C)c1ccccc1OCCOCCNCc1ccccc1	-3	23%	-4	8.3µM*
Cc1c(C(=O)Nc2cnccn2)oc2ccccc12	61*	u	28*	u
CN(C)c1ccc(-c2ccc3c(=O)c4ccccc4n(C)c3c2)cn1	87*	129%	58*	85%
O=S(=O)(c1ccc2c(c1)OCCO2)N1CCN(S(=O)(=O)c2ccccc2F)CC1	-4	x	1	x
Cc1nc(C)c(-c2csc(Nc3ccc(F)cc3)n2)s1	64*	22%	33*	95%
CCc1ccc(N(C(=O)c2snc(C(N)=O)c2N)C(C(=O)NCC2CCCO2)c2ccco2)cc1 (stereo unspecified)	-2	11%	-5	u
CCOc1c(Cl)cc(CNCc2ccccn2)cc1OC	32	44%[5.75 µM]	14	u
COc1ccccc1C(=O)Nc1nnc(C)s1	81*	x	39*	145%
Cc1ccc(C(=O)Nc2ccc(Br)c(C(F)(F)F)c2)cc1	108*	12µM*	82*	u
CCCn1c(=O)c2c(nc3n2CCCN3CCc2ccccc2)n(C)c1=O	2	u	-4	u
COCCNC(=S)N(CCc1c(C)[nH]c2ccc(OC)cc12)Cc1ccco1	13	245%	-3	9.3µM*
CC1=C(C(=O)Nc2ccccc2Cl)C(c2ccc(N(C)C)cc2)NC(=O)N1 (stereo unspecified)	-11	97%	-1	u
Cc1ccc(-c2nnc(CCC(=O)NCC3C4CC5CC(C4)CC3C5)o2)s1 (stereo unspecified)	103*	-1%	52*	u
CC(C)CNC(=O)COC(=O)c1cc(S(=O)(=O)N2CCCCC2)ccc1N1CCOCC1	-8	u	6	u
COc1ccccc1-n1c(SCC(=O)Nc2cccc(C)c2)nc2c(c1=O)SCC2	-6	10µM*	-4	x
O=C(NCC1CC1)Nc1ccc(Cl)cc1	70*	65%	32*	34%
CCCNCC(O)COc1ccccc1C(=O)CCc1ccccc1 (stereo unspecified)	-16	3.3µM*!	-4	1.2µM*
COCCNC(=O)N1[C@H]2CC[C@@H]1C(C(=O)OC)=C(c1ccc(OC(F)(F)F)cc1)C2	x	-1%	x	u
Oc1c(C(c2ccccc2Cl)N2CCCC2)ccc2cccnc12 (stereo unspecified)	17	u	-5	-54%[1.15 µM]
O=C(CCN1CCN(c2ccccc2F)CC1)Nc1ccccc1F	34	-8%	18*	27%
Cc1ccc(SCc2nc3ccccc3[nH]2)cc1	130*	36%	45*	65%
Cc1cc(C)n(NC(=S)NC2CCCC2)c(=O)c1C#N	-3	0%	2	0%
O=C(O)/C(=C\c1ccc(Br)cc1)NC(=O)c1cccs1	12	30%	-3	33%
CCOc1ccc(NC(=S)N(Cc2ccc(N(C)C)cc2)Cc2ccco2)cc1	30*	0%	16*	u
Cc1cc(-c2ccccc2)cc(C)[n+]1Cc1ccccc1	x	0.37µM*	x	0.74µM*
SMILES	Shiga toxin inh	Pf growth 96h	CHX counter	Pf growth 48h
COc1cccc(NC(=O)CSc2ccc(-c3sc(C)nc3C)nn2)c1	-3	u	1	u
S=C(Nc1ccccc1Cl)N1CCN(Cc2ccccc2)CC1	-2	-4%	-1	u
CCCCCCCCCCCCCCOS(=O)(=O)O	-4	x	-6	x
Oc1ccc(Nc2nc3ccccc3nc2Nc2ccc(O)cc2)cc1	40	x	14*	x
COc1ccccc1C1CC(=O)Oc2c(C(C)C)ccc(C)c21 (stereo unspecified)	i	x	0	x
N=C(N)SCc1nc2ccccc2c(=O)n1-c1ccccc1	68*	126%	45*	109%
Cc1cccc(OCC2CCCN(Cc3nc(C4CC4)no3)C2)c1 (stereo unspecified)	34	u	-3	u
Cc1noc(C)c1C(=O)N(C)CC(=O)Nc1ccc(F)c(F)c1F	x	3%	x	11%
COCCNC(=O)c1ccc(-c2csc(C)n2)cc1	89*	-1%	23*	239%
O=C(NNC(=O)C1[C@H]2CCCC[C@@H]12)NC1CCCCC1 (stereo partly specified)	24	30%	7	3%
COc1ccccc1Nc1nc(-c2sc(NC(=O)c3ccc([N+](=O)[O-])cc3)nc2C)cs1	18	u	5	u
COC(=O)c1ccc(CNC(=O)CNC(=O)c2sc3ccccc3c2Cl)cc1	x	7%	x	u
COc1cccc2cc(/C(=N/O)c3ccccc3)oc12	33	58%	26*	72%
CC1CN(C(=O)Nc2ccc(Br)cc2Cl)CC(C)O1 (stereo unspecified)	-1	u	1	-13%
Cc1ccc(NC(=O)Nc2ccc3c(c2)OCO3)c(Br)c1	192	u	43*	39%
C/C(=N\Nc1ncc(Br)cn1)c1cccc([N+](=O)[O-])c1	90	-9%	26*	37%
CSc1ccccc1OCc1cc(C(=O)NCCC2=CCCCC2)no1	28*	4%	21	0%
CCC(C)n1c(C)nc2c(c1=O)c1nc3ccccc3nc1n2-c1ccc2c(c1)OCCO2 (stereo unspecified)	36	-88%	-1	14%
CSc1cccc(NC(=O)Nc2nc3c(C)cccc3s2)c1	18	u	14	u
Fc1ccc(CNC(=S)NC2CCCCCC2)cc1	-16	0%	1	u
CCOc1cnn(-c2ccccc2)c(=O)c1Cl	10	9%	8	x
Cc1cc(N)ccc1N1CCCC1	8	0.41µM*	-1	0.47µM*
O=C(CSc1nc(=O)n(CCCN2CCOCC2)c2c1CCCC2)Nc1ccc(Cl)cc1	x	u	x	13µM*
C=C1CCN(C(Cc2ccccc2)C(=O)Nc2ccc(OC)cc2)S(=O)(=O)c2ccccc21 (stereo unspecified)	17	x	9	x
CCOC(=O)c1c(-c2ccccc2)c2cc(OC)ccc2n1CCCN(C)C	-3	65%	-1	9.3µM*
C=CCOc1ccc(C2C(C(=O)c3ccco3)=C(O)C(=O)N2CCCN(CC)CC)cc1 (stereo unspecified)	31	46%	9.5*	28%
COc1cc(N)c(Cl)cc1C(=O)N[C@H]1CCN(CCCOc2ccc(F)cc2)C[C@H]1OC	x	4.7µM*	x	2.6µM*
